Bioassay records (PubChem)
Rows were chosen to be rich in hits. Some 2.3% of all compounds tested hit in one or more screens of this group.
SENP6 block: inhibitors of human SENP6 protease; Q9GZR1; Recombinant SENP6 catalytic domain, aminoluciferin luminescence; inhibition, % at 10 µM; actives 1.8% (n = 330,000);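 active = inhibition above about 50% at the single tested dose, limit read from the data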;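 also: plate controls were DMSO wells with enzyme for no effect and DMSO wells lacking enzyme for full effect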
Target sequence (Q9GZR1 628-1112 limits assumed): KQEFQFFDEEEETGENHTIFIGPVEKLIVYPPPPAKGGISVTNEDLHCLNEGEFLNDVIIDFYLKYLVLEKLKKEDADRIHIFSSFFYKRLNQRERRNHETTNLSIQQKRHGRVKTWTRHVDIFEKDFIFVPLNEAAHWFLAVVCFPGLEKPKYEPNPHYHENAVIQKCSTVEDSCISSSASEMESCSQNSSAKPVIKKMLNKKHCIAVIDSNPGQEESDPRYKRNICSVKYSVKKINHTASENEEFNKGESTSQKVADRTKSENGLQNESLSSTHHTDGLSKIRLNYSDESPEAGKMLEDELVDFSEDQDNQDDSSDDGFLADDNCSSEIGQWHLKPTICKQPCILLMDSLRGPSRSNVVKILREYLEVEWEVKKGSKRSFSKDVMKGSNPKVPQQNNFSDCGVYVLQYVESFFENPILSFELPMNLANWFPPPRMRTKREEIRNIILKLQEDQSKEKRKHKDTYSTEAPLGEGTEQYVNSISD
SENP8 block-1: inhibitors of human SENP8 protease; purified SENP8, Z-RLRGG-aminoluciferin cleavage, luminescence; actives 1.2% (n = 330,000); inhibition, % at 10 µM; Q96LD8; in the data active = inhibition above about 50%
SENP7 block: blocks the human protease SENP7; Q9BQF6; recombinant SENP7, Z-RLRGG-aminoluciferin luminescence, 40 min; inhibition, % at 5 µM; actives 1.5% (n = 330,000);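 active = inhibition above about 50% at the single test dose, limit read from the data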;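 also: plate controls were DMSO with enzyme for no effect and no enzyme buffer wells for full effect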
HSP90 inh: inhibitors of HSP90 luciferase refolding in rabbit reticulocyte lysate | luciferase refolding luminescence, 3 h | inhibition, % at 5.6 µM | actives 0.91% (n = 290,000) | AID 1789;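 active = inhibition above the screen-wide mean plus 3 SD, computed separately per campaign, cut at about 16% in these data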;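 also: 0% = DMSO wells and 100% = 60 µM geldanamycin wells; inhibitors lower the luminescence because luciferase stays unfolded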
SENP8 block-2: SENP8 (human) protease inhibition. Q96LD8. recombinant SENP8, Nedd8 substrate fluorescence. AID 602440. inhibition, % at 20 µM. actives 0.64% (n = 360,000); in the data active = inhibition mostly above about 40%, no sharp cut-off; inactive = mostly below about 27%
LGR2 inh: blocks bursicon-induced cAMP signaling via Drosophila LGR2; inhibition, % at 9.99 µM; HEK293 LGR2, CRE-luciferase, bursicon-stimulated, 4 h; actives 0.35% (n = 380,000);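 active = drop in luminescence signal, shown as inhibition above about 50% in the replicate tests, limit read from the data, passing the limit was not always enough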;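 also: agonist challenge used bursicon conditioned medium at about half maximal strength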
SENP8 conf: SENP8 (human) inhibition, single concentration confirmation | shares compounds with SENP8 block-2 | purified SENP8, Nedd8-AMC/pro-Nedd8 cleavage fluorescence, 30 min | inhibition, % at 25 µM | actives 15% (n = 1,400) | AID 624319; in the data active = inhibition mostly above about 39%, no sharp cut-off; inactive = mostly below about 34%
Starred values were filed as active, the others as inactive.

How did CC1=NN(c2cc(Cl)c(S(=O)(=O)O)cc2Cl)C(=O)C1 do in these assays?
SENP8 block-2: 65.9*; LGR2 inh: 0.2; SENP8 conf: 13.6

How did O=C(NNC(=S)NC(=O)c1ccccc1[N+](=O)[O-])c1ccccc1O do in these assays?
SENP6 block: 15.3; SENP8 block-1: 0.8; SENP7 block: 2.2; HSP90 inh: 1.8; SENP8 block-2: 15.0; LGR2 inh: -17.9

What do the screens show for `CNC[C@H]1Oc2cc(C#CCOC)ccc2S(=O)(=O)N([C@@H](C)CO)C[C@@H]1C`?
LGR2 inh: -6.1

What do the screens show for `CC(=O)Nc1ccc(NC(=O)Oc2ccccc2)cc1`?
SENP6 block: -11.6; SENP8 block-1: -1.1; SENP7 block: 4.5; HSP90 inh: 1.2; SENP8 block-2: -49.1; LGR2 inh: 5.4

How did Cc1cc(NS(=O)(=O)c2ccc(NC(=O)C(CC(C)C)N3C(=O)c4ccccc4C3=O)cc2)nc(C)n1 (stereo not drawn) do in these assays?
SENP6 block: -1.1; SENP8 block-1: 6.5; SENP7 block: 11.1; HSP90 inh: 3.7; SENP8 block-2: 42.4*; SENP8 conf: -2.9

Results for COc1ccc(NC(=O)N(C)C[C@@H]2Oc3ccc(NC(=O)Nc4ccc(F)cc4)cc3CC(=O)N([C@H](C)CO)C[C@@H]2C)cc1 ?
LGR2 inh: 14.2

Results for CCN=C1NN=C(c2ccc(C)cc2)CS1 ?
SENP6 block: -15.9; SENP8 block-1: -6.9; SENP7 block: 2.3; HSP90 inh: 0.3; SENP8 block-2: 13.8; LGR2 inh: -82.8

How did Cc1ccc(N=C2N=C(N)c3ccccc32)c(C)c1 do in these assays?
SENP6 block: -13.5; SENP8 block-1: -5.2; SENP7 block: -3.8; HSP90 inh: -3.5; SENP8 block-2: 41.5*; SENP8 conf: 11.9

What do the screens show for `N/C(=N\O)c1ccc([N+](=O)[O-])s1`?
SENP6 block: 7.4; SENP8 block-1: 5.5; SENP7 block: 7.0; HSP90 inh: 1.8; SENP8 block-2: 30.6; LGR2 inh: -2.1

What do the screens show for `COc1ccc(C(=O)/C=C/Nc2ccccn2)c(OC)c1`?
SENP6 block: 2.7; SENP8 block-1: -1.4; SENP7 block: 13.7; HSP90 inh: 4.0; SENP8 block-2: -331.9; LGR2 inh: -64.8

Results for O=C(Cc1cc(=O)[nH][nH]1)N/N=C/C=C/c1ccccc1 ?
SENP6 block: 4.3; SENP8 block-1: 0.9; SENP7 block: 4.1; HSP90 inh: 4.8; SENP8 block-2: 44.4*; LGR2 inh: 44.8; SENP8 conf: 34.4

What do the screens show for `CC(=O)C1=C(C)NC2(O)c3ccccc3C(=O)C12O` (stereo not drawn)?
SENP6 block: 4.2; SENP8 block-1: 5.9; SENP7 block: 4.0; HSP90 inh: -2.3; SENP8 block-2: 65.6*; LGR2 inh: 3.9; SENP8 conf: 53.3*

What do the screens show for `COc1cc([N+](=O)[O-])cc2sc(NC(C)=O)nc12`?
SENP6 block: -19.8; SENP8 block-1: -9.7; SENP7 block: -1.7; HSP90 inh: 7.5; SENP8 block-2: 58.6*; LGR2 inh: 4.0; SENP8 conf: 12.1

What do the screens show for `CC(C)NC(=O)Nc1ccc2c(c1)C(=O)N([C@H](C)CO)C[C@H](C)[C@@H](CN(C)C(=O)NC1CCCCC1)OCCCC[C@@H](C)O2`?
LGR2 inh: 6.5

What do the screens show for `O=C(O)c1ccc(-n2nnc3ccccc32)c([N+](=O)[O-])c1`?
SENP6 block: -25.8; SENP8 block-1: -8.5; SENP7 block: -0.1; HSP90 inh: -1.6; SENP8 block-2: 10.2; LGR2 inh: -2.0

What do the screens show for `C[C@@H]1CN([C@@H](C)CO)C(=O)Cc2cc(NC(=O)CCCCCC(=O)Nc3ccccc3N)ccc2O[C@H]1CN(C)C(=O)Nc1ccc2c(c1)OCO2`?
LGR2 inh: 4.7

How did CCN(CC)C(=O)CSc1n[nH]c(=S)n1N do in these assays?
SENP6 block: 2.6; SENP8 block-1: 3.5; SENP7 block: 8.3; HSP90 inh: 1.4; SENP8 block-2: 44.3*; LGR2 inh: -3.6; SENP8 conf: 15.1

Results for C[C@H](CO)N1C[C@H](C)[C@H](CN(C)S(=O)(=O)c2ccc(F)cc2)Oc2c(NC(=O)C3CCOCC3)cccc2C1=O ?
LGR2 inh: 13.5

How did C=CC(C)(O)CCC=C(C)C (stereo not drawn) do in these assays?
SENP6 block: -1.6; SENP8 block-1: 8.2; SENP7 block: -5.8; SENP8 block-2: 40.6*; LGR2 inh: 10.0; SENP8 conf: 16.8

Results for CN(Cc1cn(-c2ccccc2)nc1-c1ccc(Cl)cc1)C(=O)CCC(=O)O ?
SENP6 block: 3.3; SENP8 block-1: 9.6; SENP7 block: -1.4; HSP90 inh: -4.2; SENP8 block-2: 40.1*; LGR2 inh: 3.1; SENP8 conf: 15.4

What do the screens show for `S=C(NNc1cccc(Cl)c1)NC1CCCCC1`?
SENP6 block: 0.1; SENP8 block-1: -4.9; SENP7 block: -7.3; HSP90 inh: 2.9; SENP8 block-2: 49.0*; LGR2 inh: -14.0; SENP8 conf: 20.8

What do the screens show for `CN1C(=O)c2cc(NC(=O)C3CCOCC3)ccc2OC[C@H]2O[C@@H](CC(=O)NC3CCCC3)CC[C@H]21`?
LGR2 inh: 12.6

How did CNC[C@H]1OCCCC[C@@H](C)Oc2ccc(NC(=O)CCC(F)(F)F)cc2C(=O)N([C@@H](C)CO)C[C@@H]1C do in these assays?
LGR2 inh: -1.6

Results for Cn1c(=O)c2c(nc(Br)n2C)n(C)c1=O ?
SENP6 block: -5.1; SENP8 block-1: -4.9; SENP7 block: -2.4; HSP90 inh: 0.0; SENP8 block-2: 40.6*; SENP8 conf: 0.2

What do the screens show for `COc1ccccc1Cn1nnc2c(=O)[nH]c(C3CCN(C(=O)c4ccc(F)cc4)CC3)nc21`?
SENP6 block: 7.7; SENP8 block-1: 1.7; SENP7 block: -0.6; HSP90 inh: 0.6; SENP8 block-2: 52.9*; SENP8 conf: 8.0

What do the screens show for `COc1cccc2nc3cc(C)c(C)cc3nc12`?
SENP6 block: 90.8*; SENP8 block-1: 94.7*; SENP7 block: 97.4*; HSP90 inh: 14.3; SENP8 block-2: 42.2*; LGR2 inh: 16.7; SENP8 conf: 78.0*

Results for Cc1[nH][nH]c(=O)c1C(c1c(C)[nH][nH]c1=O)c1cn(C)c2ccccc12 ?
HSP90 inh: 3.9; SENP8 block-2: 77.2*; LGR2 inh: 15.3; SENP8 conf: 50.5*
